JMJD2C inh: blocks human GASC-1 demethylase activity | GST-JMJD2C(1-420) H3K9me3 demethylation, DELFIA europium | inhibition, % at 2.35 µM | hit rate 0.069% among 330,000;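 active = more than half of a compound's replicate wells show inhibition beyond 50%, single wells judged on their own value; inconclusive = some, but no more than half, of replicates pass 50% inhibition; inactive = no replicate passes 50% inhibition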;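 also: signal counts dimethyl H3K9 product captured on neutravidin plate; 0% = median of DMSO wells and 100% = 0.3 times that DMSO median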
Target sequence (Q9H3R0 1-420 limits assumed): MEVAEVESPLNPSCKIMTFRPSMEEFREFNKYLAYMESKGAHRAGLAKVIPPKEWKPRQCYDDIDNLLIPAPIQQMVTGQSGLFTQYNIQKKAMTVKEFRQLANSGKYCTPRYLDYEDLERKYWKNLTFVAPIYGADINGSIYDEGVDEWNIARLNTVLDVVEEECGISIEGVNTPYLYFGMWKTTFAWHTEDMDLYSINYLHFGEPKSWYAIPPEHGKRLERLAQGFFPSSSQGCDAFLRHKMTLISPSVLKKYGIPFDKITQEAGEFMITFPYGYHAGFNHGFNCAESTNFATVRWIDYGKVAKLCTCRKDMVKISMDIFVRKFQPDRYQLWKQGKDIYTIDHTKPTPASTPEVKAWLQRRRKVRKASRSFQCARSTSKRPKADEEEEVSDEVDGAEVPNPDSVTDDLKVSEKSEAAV
Rev-erbA mod: modulates human Rev-erb alpha binding to DNA. P20393. Rev-erbα–FITC-DNA binding, fluorescence polarization, 90 min. activity, % at 10 µM. hit rate 0.79% among 370,000;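 active = activity above about 14%, limit read from the data; passing the limit was not always enough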;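 also: 0% = DMSO wells with 35 nM protein and 100% = DMSO wells with 750 nM protein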
PP5 primary: PP5 (human) phosphatase inhibition | AID 1987 | hit rate 0.18% among 320,000 | inhibition, % at 6.7 µM | purified PP5c, OMFP substrate fluorescence;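 active = inhibition above the campaign's mean inhibition across all tested compounds plus 3 SD, cut at about 9.5% in these data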;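 also: 0% = DMSO only and 100% = 100 µM cantharidin control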
PG9 binder: PG9 antibody binding by small molecule; TR-FRET gp120-PG9 antibody binding; inhibition, % at 6.7 µM; hit rate 0.43% among 360,000; AID 624416; in the data active = inhibition above about 8.5%
KLK7 zymogen act: proKLK7 (human) activation, primary screen; P49862; purified proKLK7, EDANS-DABCYL substrate fluorescence; 100% is mature enzyme control, 0% vehicle; activation, % at 7 µM; hit rate 0.9% among 370,000; AID 652039;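 active = activation above the mean of all tested compounds plus 3 SD, computed per campaign excluding outliers beyond control limits, cut at about 13% in these data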
Target sequence (P49862 whole entry, looked up): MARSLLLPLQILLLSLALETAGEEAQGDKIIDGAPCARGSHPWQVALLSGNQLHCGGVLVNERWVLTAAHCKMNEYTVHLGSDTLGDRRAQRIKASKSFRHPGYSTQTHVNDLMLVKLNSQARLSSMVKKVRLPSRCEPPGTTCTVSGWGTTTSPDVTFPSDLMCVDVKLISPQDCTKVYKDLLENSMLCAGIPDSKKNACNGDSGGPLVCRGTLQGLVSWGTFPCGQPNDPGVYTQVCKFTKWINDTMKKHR
PP1 counter: blocks human PP1-alpha phosphatase, a PP5 counter-screen; P62136; purified PP1alpha, OMFP fluorescence; inhibition, % at 6.7 µM; hit rate 0.9% among 320,000; AID 2235;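 active = inhibition above the mean inhibition of all tested compounds plus 3 SD, computed separately for each screening campaign, cut at about 15% in these data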
PP1 inh confirm: human PP1 phosphatase inhibition, confirmation | shares compounds with PP1 counter | hit rate 52% among 1,900 | AID 2358 | inhibition, % at 6.7 µM | purified PP1alpha, OMFP substrate fluorescence;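 active = mean PP1 inhibition above a set limit taken from the earlier primary screen, cut at about 15% in these data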
PP5 counter: counter-screen for PP1 inhibitors: human PP5 phosphatase inhibition | shares compounds with PP1 counter | purified PP5c, OMFP fluorescence | inhibition, % at 6.7 µM | hit rate 4% among 1,900;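 active = mean PP5 inhibition over triplicate wells above about 9.5% taken from the earlier PP1 screen, limit read from the data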
PG9 binder conf: PG9 antibody binding, confirmed; shares compounds with PG9 binder; TR-FRET PG9 antibody binding, biochemical; inhibition, % at 6.7 µM; hit rate 90% among 1,500; in the data active = inhibition above about 9%
PGV04 counter: PGV04 control antibody binding, counter-screen | hit rate 95% among 1,500 | inhibition, % at 6.7 µM | TR-FRET PGV04 antibody-gp120 binding, biochemical | AID 651604 | shares compounds with PG9 binder; in the data active = inhibition above about 9.5%
PG9 binder DR: PG9 antibody binding, dose response; shares compounds with PG9 binder; TR-FRET PG9 antibody-gp120 binding inhibition; IC50, µM; 95 tested, under 10 active; in the data active = IC50 below about 10 µM
PGV04 DR counter: PGV04 binding, dose response counter-screen. AID 651937. IC50, µM. shares compounds with PG9 binder. TR-FRET binding to control antibody PGV04. hit rate 20% among 95
PG126 DR counter: counter-screen for PG9 binders: binding to control antibody PG126. shares compounds with PG9 binder. hit rate 20% among 95. IC50, µM. TR-FRET binding to antibody PG126, counterscreen
KLK7 act conf: confirmation of human kallikrein-7 zymogen activators. shares compounds with KLK7 zymogen act. purified proKLK7, EDANS-DABCYL substrate fluorescence; scaled: vehicle 0, mature enzyme 100. activation, % at 7 µM. hit rate 68% among 3,200. AID 686949;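 active = activation, as change over the incubation, above the mean of all tested compounds plus 3 SD, cut at about 13% in these data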
EDANS interfere: optically interferes with EDANS-DABCYL signal, flagging KLK7 hits; shares compounds with KLK7 zymogen act; EDANS-DABCYL substrate fluorescence interference, no enzyme, 4 h; solvent 0%, active enzyme control 100%; activation, % at 7 µM; hit rate 80% among 3,200;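 active = activation above the all-compound mean plus 3 SD, ignoring values outside control-based bounds, cut at about 4.8% in these data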;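 also: value is the 4 h activation minus the activation read at time zero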
EDANS interf: optically interferes with EDANS-DABCYL fluorescence, kallikrein-7 activator counter-screen; shares compounds with KLK7 zymogen act; EDANS-DABCYL peptide fluorescence interference, no enzyme; EC50, µM; hit rate 20% among 250; AID 720493;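 active = compounds that raise the fluorescence signal in this interference counterscreen, with EC50 at or below 10 µM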;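 also: intact quenched peptide substrate alone read at 355 nm excitation and 520 nm emission; signal is fluorescence gain from T0 to T4 after four hours at room temperature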
* marks the source's active call; other numbers are inactive results; i = inactive; ? = inconclusive; · = not tested or not shown. In the library only some 2.8% were active in any assay of this set; here they are far more common. Rule as the data show it, unless noted: active = IC50 below about 9 µM; inactive = the rest.

SMILES	JMJD2C inh	Rev-erbA mod	PP5 primary	PG9 binder	KLK7 zymogen act	PP1 counter	PP1 inh confirm	PP5 counter	KLK7 act conf	EDANS interfere	others
COCc1cc(N2CCN(C(=O)OC(C)(C)C)C[C@H]2C)ccc1Br	·	8	·	1	0	·	·	·	·	·
COP(N)(=O)C(CC(C)C)NC(=O)OCc1ccccc1 (stereo not drawn)	·	5	·	·	0	·	·	·	·	·
CCn1cc(C(=O)O)c(=O)c2cc(F)c(N3CCN(C(=S)Nc4ccccc4OC)CC3)cc21	-4	-2	2	-1	0	25*	15	-4	·	·
CCCC[n+]1c2ccccc2cc2ccccc21	11	5	3	-2	65*	22*	19*	0	70*	74*
Cc1cc(Oc2cccnc2)ccc1NC(=O)Cc1c(C)[nH]c2ccccc12	·	-1	·	-2	0	·	·	·	·	·
CC(=O)c1ccc(NC(=O)c2ccc3nc(-c4ccco4)c(-c4ccco4)nc3c2)cc1	-2	·	-3	·	·	34*	25*	8	·	·
COc1ccc2oc(C(=O)Nc3ccccn3)c(C)c2c1	2	-5	2	-1	1	2	·	·	·	·
N#C/C(=C\c1ccc(-c2ccc([N+](=O)[O-])cc2)o1)C(=O)Nc1nc(-c2cccs2)cs1	10	-29	1	0	0	1	·	·	·	·
CCOC(=O)c1cc(-c2ccc(C)cc2)nc2nc(SC)[nH]c(=O)c12	-3	1	3	24*	5	-2	·	·	·	·	PG9 binder conf=33*;PGV04 counter=34*
CCC[n+]1c2ccccc2cc2ccccc21	6	0	-4	-3	77*	25*	20*	1	73*	81*
COc1ccccc1/C=C1\SC(=S)N(CCC(=O)Nc2cc(C)on2)C1=O	-5	-1	0	-2	0	2	·	·	·	·
CCC(=O)O[C@H]1CCC2C3CCc4cc(O)ccc4C3CC[C@@]21C (stereo partly drawn)	·	-3	·	·	·	·	·	·	·	·
CCCCOc1ccc(C2C(C(=O)c3ccc(C)o3)=C(O)C(=O)N2Cc2ccco2)cc1 (stereo not drawn)	10	-7	2	19*	0	33*	30*	-3	·	·	PG9 binder conf=23*;PGV04 counter=27*
C[n+]1c(-c2ccccc2)cc2c(=Cc3ccccc3)c3ccccc3n21	·	2	·	-2	-3	·	·	·	·	·
N#Cc1c(-c2ccco2)cc(-c2cccnc2)nc1N	8	-7	2	2	20*	28*	6	1	42*	43*
c1ccc(-c2cn3nc(-c4ccccc4)cnc3n2)cc1	3	3	-1	2	-3	-3	·	·	·	·
COCCN(CCOC)C(=O)c1c[nH]c2ccc(S(=O)(=O)N(C)c3ccc(F)cc3)cc2c1=O	6	5	0	9.6*	-16	-2	·	·	·	·	PG9 binder conf=11*;PGV04 counter=12*
NC(=O)CC(NC(=O)c1ccc(Br)cc1)c1ccc(NCc2ccc(F)cc2)c([N+](=O)[O-])c1 (stereo not drawn)	-4	5	3	-2	0	19*	26*	-3	·	·
CCc1noc(C)c1C(=O)OCC(=O)N(CCOC)c1c(N)n(Cc2ccccc2)c(=O)[nH]c1=O	-13	-4	-4	0	0	22*	-6	-5	·	·
CC(C)(C)c1ccc(S(=O)(=O)N2CCC(C(=O)NCC3COCCO3)CC2)cc1 (stereo not drawn)	·	2	·	·	0	·	·	·	·	·
Cc1cccc(C(=O)N=c2c(C#N)cc3c(=O)n4cccc(C)c4nc3n2Cc2ccco2)c1	-2	-4	3	0	27*	25*	7	-1	16*	1	EDANS interf=i
O=C(Nc1ccc2oc(-c3ccncc3)nc2c1)c1ccc2c(c1)OCCO2	-8	-6	3	1	1	15	·	·	·	·
COc1ccc(CNC(=O)C2CCCN(c3nc4ccccc4o3)C2)cc1 (stereo not drawn)	·	3	·	·	0	·	·	·	·	·
CCN(C(=O)c1cc2c(=O)[nH]c3ccc(C)cc3c2s1)c1ccc(F)cc1	60	-2	0	15*	-1	18*	17*	-2	·	·	PG9 binder conf=14*;PGV04 counter=24*
CCOC(=O)Cn1c(=NC(=O)c2sc3ccccc3c2Cl)sc2cc(S(N)(=O)=O)ccc21	4	0	0	9.9*	-2	30*	31*	-3	·	·	PG9 binder conf=12*;PGV04 counter=28*
CC(=O)c1cc2c(cc1NS(=O)(=O)c1ccccc1)OCO2	2	-1	1	-2	0	-5	·	·	·	·
CCCCN1CCN(C2=NC(=O)N(c3ccc(Br)cc3)C(=O)C2)CC1	·	-5	·	·	-1	·	·	·	·	·
COc1ccc2nc3cc(Cl)ccc3c(Nc3cc(C(C)C)c(O)cc3C)c2c1	-6	11	4	-3	20*	29*	8	-1	0	2
COc1ccc(CCNc2ccc(C(CC(N)=O)NC(=O)c3ccc(Br)cc3)cc2[N+](=O)[O-])cc1 (stereo not drawn)	-7	4	0	-1	1	18*	25*	-2	·	·
CN(C)[C@H]1CCN(c2ccc3c(c2)O[C@@H]2CCN(C2)S3(=O)=O)C1	·	-6	·	·	0	·	·	·	·	·

From PubChem BioAssay
